A549 tox: Nrf2 qHTS screen for inhibitors: counterscreen for cytotoxicity; 0.16% of 390,000 active; Potency, µM (highest dose often 46 µM), for the others: top-dose activity change, negative = cytotoxicity, hits mostly inhibitors; A549 ARE-Fluc cells, CellTiter-Fluor viability, 18-24 h; note: % is set by controls: 0 for no effect and ±100 for the full control effect
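A549 ARE-Fluc cells in 5% FBS OPTI-MEM, 5000 cells/well, rested 2 h then exposed to compounds in concentration-response for 18-24 h at 37 °C. Viability by CellTiter-Fluor fluorescence (Ex 405/Em 525) after 30 min; luciferase luminescence (BugLite, 15 min, RT) read afterwards.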
S2 tox: Viability Counterscreen for Primary qHTS for Inhibitors of ATXN expression. S2 cells (HEK-293 line with an ATXN2-luciferase reporter) viability, CellTiter-Fluor protease fluorescence, 24 h. Potency, µM (series often up to 56.7 µM), actives largely listed as cytotoxic. 0.49% of 400,000 active; note: nearly all actives have a fitted effect of over 40% in size
ATXN2 expr inh: Primary qHTS for Inhibitors of ATXN expression | HEK-293 ATXN2-luciferase reporter, luminescence, 24 h | 0.72% of 360,000 active | AID 1745845, 2022 | Potency, µM (top dose mostly 57 µM), for inactives: at the highest dose activity change, negative = inhibition, most hits filed as inhibitors; note: % is set by controls: 0 for no effect and ±100 for the full control effect; nearly all actives have a fitted effect of over 55% in size
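ATXN2-luciferase reporter cells (luciferase flanked by upstream and downstream ATXN2 gene portions) were treated 24 h at 37 °C with compounds at up to 57 uM. SteadyGlo luminescence gave expression; GF-AFC fluorescence gave viability.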
Nrf2 block: Nrf2 qHTS screen for inhibitors; Potency, µM (highest dose often 46 µM), without a hit: top-dose activity change, negative = inhibition, actives largely listed as inhibitors; A549 ARE-Fluc reporter, luciferase luminescence, 18-24 h; 2.1% of 360,000 active; note: % is set by controls: 0 for no effect and ±100 for the full control effect; nearly all actives have a fitted effect of over 60% in size
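Cells were seeded and rested 2 h, then exposed to compounds for 18-24 h. CellTiter-Fluor was read first as a viability measure. BugLite was added 15 min before the final luminescent read of ARE-luciferase activity in A549 cells.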
HepG2 viability: qHTS for Inhibitors of TGF-b: Cytotox Counterscreen; HepG2 CAGA-GFP viability, ATP luminescence, 18 h; Potency, µM (top dose mostly 46.1 µM), without a hit: at the highest dose activity change, negative = cytotoxicity, actives largely listed as cytotoxic; 0.76% of 410,000 active
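CellTiter-Glo luminescence gave cytotoxicity after 18 hours at 37 degrees C. The cells were HepG2 CAGA-GFP in 1% FBS DMEM, stimulated with 500 pg/mL TGF-beta after compound addition. %Activity was normalised to no-cell wells (complete cell-killing) and DMSO (no toxicity), and curves were fitted and classified.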
TGFb SMAD3 inh: qHTS for Inhibitors of TGF-b. HepG2 CAGA-GFP TGF-b/SMAD3 reporter, GFP fluorescence, 18 h; TGF-beta stimulated, 500 pg/mL final. Potency, µM (highest dose often 46.1 µM), without a hit: at the top dose activity, negative = inhibition, most hits filed as inhibitors. 1.2% of 410,000 active; note: % is set by controls: 0 for no effect and ±100 for the full control effect; nearly all actives have a fitted effect of over 65% in size
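Using HEPG2 CAGA-GFP reporter cells at 1000 cells/well, we pinned test compounds, stimulated with recombinant TGF-beta (500 pg/mL final) and measured total well GFP after 18 h.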
* marks the source's active call; other numbers are inactive results; i = inactive; ? = inconclusive; · = no result shown; ! = not active in a repeat. A selection: hits, their analogues and other compounds. The true share with any hit is near 3.8%. Calls come from the whole dose curve; as a rule, active = well fitted curve in the direction sought with a large enough effect; inconclusive = small, poorly fitted or top-dose-only effect, or another doubt; inactive = no such curve, though single readings can be large; an effect the other way counts as inactive or inconclusive. Potency is the fitted concentration of half-maximal effect.

SMILES	A549 tox	S2 tox	ATXN2 expr inh	Nrf2 block	HepG2 viability	TGFb SMAD3 inh
O=C(/C=C1\NC2(CCCC2)Cc2ccccc21)C(=O)N/N=C/c1ccccc1O	?	?	?	15µM*	-36%	?
COc1cccc(NC(CNS(=O)(=O)c2ccc(C)cc2)c2ccccc2)c1 (stereo unspecified)	-17%	?	?	?	-94%	14µM*
CC1=C(c2ccc(C(C)C)cc2)S(=O)(=O)N=C1N1CCN(c2ccccc2F)CC1	12%	·	·	-29%	-8%	-3%
COC(=O)c1sccc1N(C)S(C)(=O)=O	2%	i	-10%	-2%	-12%	-1%
Cc1ccc(S(=O)(=O)C2(C(=O)Nc3ccc(Cl)c(C(F)(F)F)c3)CC2)cc1	4%	?	-18%	-16%	-50%	11µM*
CCCC[C@@H](CNC)NC[C@H](Cc1ccc(O)cc1)NCCc1ccc(OCC)cc1	-12%	?	?	17%	13µM*	?
O=C(NCc1ccccn1)c1cc(-c2ccc(Cl)cc2)oc1C(F)(F)F	11%	?	-38%	?	-100%	11µM*
O=C(COc1ccc(F)cc1)Nc1nc(-c2ccccn2)cs1	-18%	?	?	-16%	-1%	?
CCc1c(C(=O)N2CCCN(C)CC2)csc1C	7%	i	-17%	1%	5%	0%
COc1cc(/C=C2\CCC/C(=C\c3ccc(O)c(OC)c3)C2=O)ccc1O	1%	·	?	?	10µM*!	?
CCC(=O)Nc1ccc(OCc2cc(C3Nc4ccccc4C(=O)N3Cc3ccccc3)ccc2OC)cc1 (stereo unspecified)	-10%	·	·	?	·	·
COc1cccc(CNC(=O)CN(c2ccc(C(C)C)cc2)S(=O)(=O)c2c(C)noc2C)c1	-5%	?	?	16µM*	-27%	?
Cc1ccccc1NC(=O)c1c(NC(=O)C(F)(F)F)sc2c1CCCCC2	?	·	·	2.3µM*	-38%	1.4µM*
O=S(=O)(NCc1csc(-c2cccs2)n1)c1cccc(C(F)(F)F)c1	1%	·	16%	?	-97%	16µM*
CC(/C=N/n1c(C2CCCCC2)n[nH]c1=S)=C\c1ccccc1	·	?	-35%	18µM*	-96%	-23%
Cn1nc(C(=O)Oc2cc(=O)n(C)c3ccccc23)c2ccccc2c1=O	2%	0.22µM*	·	8%	-4%	-2%
Cc1sc(NC(=O)CSc2ncn(-c3ccccc3)n2)nc1-c1ccccc1	-7%	i	-2%	12µM*	2%	-17%
O=C1/C(=C/c2ccc(N3CCOCC3)o2)SC(=Nc2ccccc2)N1CCc1c[nH]c2ccccc12	?	?	18µM*	?	13µM*	-1%
c1ccc(-c2cn3nc4c(nc3n2)CCCC4)cc1	?	·	5.6µM*	?	-31%	-1%
O=[N+]([O-])c1ccc(N/N=C2\CC3CC=CC23)c([N+](=O)[O-])c1 (stereo unspecified)	?	i	-11%	23µM*	-29%	?
CC(CNC(=S)Nc1cc(F)cc(F)c1)CSc1ccc(Cl)cc1 (stereo unspecified)	0%	?	?	?	-75%	18µM*
CN(C)c1ccc(C=C2c3ccccc3-c3ccccc32)cc1	·	·	·	·	-8%	-3%
CN(C)CCNC(=O)c1ccc2c(=O)n(Cc3ccc(Cl)cc3)c(=S)[nH]c2c1	2%	i	-22%	-4%	-77%	?
Cc1ccc(N2CC(C(=O)Nc3ccccc3OC(F)F)CC2=O)cc1 (stereo unspecified)	2%	i	-10%	-11%	-1%	-6%
CC(=O)Nc1ccc(/C=C/C(=O)c2ccc3c(c2)OCCO3)cc1	-3%	i	0%	1%	-61%	?
SMILES	A549 tox	S2 tox	ATXN2 expr inh	Nrf2 block	HepG2 viability	TGFb SMAD3 inh
COc1ccc(NC(=O)[C@H](C)NC(=O)C2CCN(S(=O)(=O)c3ccc(C)cc3)CC2)cc1OC	0%	i	-4%	-3%	-7%	-7%
CC(C)(C)c1ccc(C(=O)NCC2CCCN2S(=O)(=O)c2ccccc2)cc1 (stereo unspecified)	-7%	i	6%	21µM*	-14%	-18%
Cc1ccc(-c2cc(C3C4C=CCC(C)C4C(=O)N3Cc3ccccc3)ccc2F)cc1 (stereo unspecified)	9%	·	·	?	-13%	-17%
Cc1cc2nc(SCCOC(=O)Nc3ccccc3)nc(C)c2cc1C	-11%	i	10%	21µM*	0%	-21%
O=C(Nc1ccccc1C(=O)N/N=C/c1ccncc1)c1ccccc1	-2%	i	34%	?	5µM*	4%
Cc1ccc(-c2nnc(N3CCCCC3)c3ccccc23)cc1	-3%	?	-2%	-12%	-63%	0%
CN(C)c1cccc(C(=O)NNC(=O)CSc2ccccc2)c1	13%	i	31%	7%	-11%	3%
Cc1cc(C)c(O)c(-c2cc(C(=O)Nc3ccc(S(=O)(=O)N4CCOCC4)cc3)[nH]n2)c1	?	?	18µM*	?	-60%	?
CCOc1ccc(C(=O)Nc2ccc3oc(-c4cccc5ccccc45)nc3c2)cc1	-2%	·	·	?	-26%	-38%
CCc1cc(/C=C/c2ccnc3ccccc23)ccc1N(C)C	·	·	·	·	-57%	-3%
O=C1NC(Cc2ccc(O)cc2)c2nc3ccc(Br)cc3c(=O)n2-c2cc3ccccc3cc21 (stereo unspecified)	·	?	?	·	-36%	13µM*
CCC(C)Sc1ccc([C@@H]2[C@@H]3C(=O)N(C)C(=O)[C@@H]3[C@]3(C(=O)OC)CCCCN23)cc1OC (stereo partly specified)	?	i	-6%	-1%	-11%	1%
CN(C)c1ccc(-c2csc(C(O)(c3ccccc3)C(F)(F)F)n2)cc1 (stereo unspecified)	·	i	13%	·	16µM*	?
Nc1nc(Cl)c2ncn(C3OC(CO)C(O)C3O)c2n1 (stereo unspecified)	10%	i	-4%	-5%	11%	28%
COC(=O)c1ccc(Cl)c(NC(=O)C2CCN(S(=O)(=O)Cc3ccccc3)CC2)c1	20%	i	-4%	17%	-12%	19%
